Compounds with a hit are over-represented: about 3.3% of the library has one in this group of screens.
UBC13 polyUb: blocks human UBC13 polyubiquitin chain formation; TR-FRET; inhibition, % at 20 µM; 0.47% of 330,000 active; in the data active = inhibition above about 45%, passing the limit was not always enough; inconclusive = no clear call, values can overlap the other calls
Target sequence (P61088 whole entry, looked up): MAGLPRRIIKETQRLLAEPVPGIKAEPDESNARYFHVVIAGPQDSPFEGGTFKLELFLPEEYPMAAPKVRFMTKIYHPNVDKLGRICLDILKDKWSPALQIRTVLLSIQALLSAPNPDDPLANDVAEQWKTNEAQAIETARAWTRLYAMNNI
UBC9 SUMO inh: blocks human SUMOylation mediated by UBC9. P63279. 0.36% of 290,000 active. inhibition, % at 35 µM. HTRF SUMOylation assay, SAE1/SAE2 + UBC9, in vitro; in the data active = inhibition above about 50%, passing the limit was not always enough; inconclusive = no clear call, values can overlap the other calls
Target sequence (P63279 whole entry, looked up): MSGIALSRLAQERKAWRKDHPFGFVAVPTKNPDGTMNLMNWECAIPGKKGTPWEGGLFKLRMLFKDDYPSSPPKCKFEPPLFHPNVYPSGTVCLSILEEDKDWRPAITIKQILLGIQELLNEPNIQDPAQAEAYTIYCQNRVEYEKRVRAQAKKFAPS
NR3A LBD binder: NR3A (human) ligand-binding domain modulation. NR3A LBD differential scanning fluorimetry, Tm shift; 0% = protein alone, 100% = glycine-bound protein. Tm shift relative to glycine control, % at 25 µM. 2.5% of 340,000 active. AID 1259313;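 active = melting temperature shift of at least 10% of the positive control shift, at one fixed dose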
HGIII-sPLA2 inh: Blocks human group III sPLA2 activity. Q9NZ20. QFRET BODIPY PC-A2 liposome hydrolysis, fluorescence. inhibition, % at 12.2 µM. 0.56% of 370,000 active. AID 743126;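 active = inhibition above mean plus 3 SD of compounds lying within the high and low control bounds, cut at about 19% in these data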
Of the large screens only hits and unclear results are named; the others gave an inactive call.

CCOC(=O)[C@H]1[C@H]2COc3cc(OC)ccc3[C@@H]2N2C(=O)c3cc(C)ccc3NC(=O)[C@@]12C	none (no result: UBC9 SUMO inh)
O=C(CNC(=O)c1ccccc1O)N/N=C/c1cc(Br)ccc1OC(=O)/C=C/c1ccco1	NR3A LBD binder 12.6
Cc1ccc(NS(=O)(=O)c2ccc(Cl)c(N=Nc3c(O)[nH]c(=O)[nH]c3=O)c2)cc1Cl	NR3A LBD binder 11 (no result: UBC9 SUMO inh)
O=C(COc1ccc(Cl)cc1Cl)NNC(=S)NC(=O)c1ccco1	none
Cc1ccc(S(=O)(=O)N(Cc2ccc(F)cc2)Cc2ccco2)cc1	NR3A LBD binder 12
O=C(CSc1nc2ccccc2c(=O)[nH]1)Nc1ccc(N2CCOCC2)cc1	NR3A LBD binder 17
Cc1cc(C(=O)COC(=O)c2ccc(NC(=O)CC#N)cc2)c(C)n1CC(F)(F)F	none (no result: UBC13 polyUb, UBC9 SUMO inh, NR3A LBD binder)
CC(=O)N1CCCN(C(=O)CN2C(=O)CC(C)(C)S(=O)(=O)c3ccccc32)CC1	none (no result: UBC13 polyUb, UBC9 SUMO inh, NR3A LBD binder)
Cc1ccc(-c2nc(C=Nc3ccc(O)cc3)c(O)o2)cc1	NR3A LBD binder 11.3 (no result: UBC13 polyUb)
Clc1cccc(N/N=C(\Cc2nc3ccccc3[nH]2)c2ccccc2)c1	NR3A LBD binder 31
CCOC(=O)CSc1ncc(-c2ccccc2)nn1	NR3A LBD binder 37
Cc1ccc(N2C(=O)N(CC(=O)c3cc(C)ccc3C)C(=O)C2C)cc1 (configuration not stated)	NR3A LBD binder 12.7
Cc1cccc(C(=O)NC(=S)NNC(=O)c2cccs2)c1	none
Cn1c(=O)cc(C(=O)N/N=C/c2ccc(Cl)cc2)[nH]c1=O	NR3A LBD binder 13
Cc1ccccc1NC(=O)CSc1nnc(-c2cc(-c3ccccc3)n[nH]2)n1N	none (no result: UBC13 polyUb, UBC9 SUMO inh, NR3A LBD binder)
O=C(NCc1ccccc1F)c1ccc(S(=O)(=O)Nc2cccc(C(F)(F)F)c2)cc1	NR3A LBD binder 27
CCc1ccc2oc(C(=O)NCCc3ccc(S(N)(=O)=O)cc3)cc(=O)c2c1	NR3A LBD binder 14.9
Cc1cc(=O)[nH]c(SCC(=O)Nc2nc(-c3ccccc3)cs2)n1	none
Fc1ccccc1-c1n[nH]c(=S)n1N=Cc1cccc(OCc2ccccc2)c1	none (no result: UBC13 polyUb, UBC9 SUMO inh, NR3A LBD binder)
Cc1cccc(NC(=O)c2cc(-c3cc(Cl)ccc3O)n[nH]2)c1	NR3A LBD binder 36.0 (no result: HGIII-sPLA2 inh)
CCOC(=O)c1c(C)[nH]c(C(=O)COC(=O)/C=C/c2ccc(OC(F)F)cc2)c1C	NR3A LBD binder 13
COc1cccc(/C=N/NC(=O)c2ccc(-c3ccccc3)cc2)c1O	NR3A LBD binder 26
CCOc1ccc(NC(=O)c2cc(-c3ccc(Cl)cc3)nc3ccccc23)cc1	none (no result: UBC13 polyUb, UBC9 SUMO inh, NR3A LBD binder)
Cc1cc2cc(CN(CC3CCCO3)C(=S)NCc3ccco3)c(=O)[nH]c2cc1C (configuration not stated)	NR3A LBD binder 13
Cc1cc(C(=O)COC(=O)c2ccc(NC(=O)CC#N)cc2)c(C)n1-c1ccc(OC(F)F)cc1	NR3A LBD binder 17 (no result: UBC9 SUMO inh)
O=[N+]([O-])c1ccccc1C=NNc1ccccc1	none (no result: UBC13 polyUb, UBC9 SUMO inh)
Cc1ccc(S(=O)(=O)N2CCCCC2)cc1NC(=O)COC(=O)C1CC2C=CC1C2 (configuration not stated)	NR3A LBD binder 10.3
CCNC(=O)C[C@H]1CC[C@H]2[C@@H](COc3ccc(NC(=O)c4ccc5c(c4)OCO5)cc3C(=O)N2C)O1	none (no result: UBC13 polyUb, UBC9 SUMO inh, NR3A LBD binder)
Cc1ccc(NC(=O)c2cc3ccccc3o2)cc1S(=O)(=O)N(C)C	none (no result: UBC13 polyUb)
Cc1ccc(S(=O)(=O)/N=C2/NC(=O)/C(=C/c3ccc(Br)o3)S2)cc1	none
COc1ccc(N2CCN(S(=O)(=O)c3ccc(C(=O)NCc4ccco4)cc3)CC2)cc1	NR3A LBD binder 28
CCCCCCC/C=C(\C)[C@@H](O)[C@@H](C)C(=O)N1CCC[C@@H]1C(=O)O[C@H](C(=O)O[C@@H](C)C(=O)O)[C@@H](C)CC	none (no result: UBC13 polyUb, UBC9 SUMO inh, NR3A LBD binder)
O=C(Nc1ccccc1)OCCCCCOC(=O)Nc1ccccc1	NR3A LBD binder 46.1
COC(=O)c1ccc2c(C3(c4c[nH]c5ccccc45)CCN(C(=O)OC(C)(C)C)CC3)c[nH]c2c1	none (no result: UBC13 polyUb, UBC9 SUMO inh, NR3A LBD binder)
CN(C(=O)c1ccccc1OCC(=O)Nc1ccc(Br)cc1)c1ccccc1	none (no result: UBC13 polyUb, UBC9 SUMO inh, NR3A LBD binder)
CC1CCN(Cc2cc(=O)oc3cc(O)c(Cl)cc23)CC1	UBC9 SUMO inh 55.2
Cn1cccc1/C=C1\SC(=Nc2ccc(O)cc2)NC1=O	none
CC(CCN1CCC(C(O)(c2ccccc2)c2ccccc2)CC1)Oc1ccc(C#N)cc1F (configuration not stated)	none (no result: UBC13 polyUb, UBC9 SUMO inh, NR3A LBD binder)
Cc1sc2nc3n(c(=O)c2c1C)CCCS3	NR3A LBD binder 18.5
CCC(CC)C(=O)Nc1cccc(C(=O)Nc2ccc(S(N)(=O)=O)cc2)c1	none
COC(=O)[C@]12C[C@H](CC(=O)NCCC(C)C)C(=O)N(CCc3ccc(OC)c(OC)c3)C1=C[C@H](C1CCCC1)O[C@@H]2C	none (no result: UBC13 polyUb, UBC9 SUMO inh, NR3A LBD binder)
N/C(=N\OC(=O)c1cccc(Br)c1)c1ccccc1	NR3A LBD binder 10
CCOC(=O)c1ccc(Nc2cc(C)nc(-c3ccccc3)n2)cc1	NR3A LBD binder 10
Oc1ccc(N=Nc2ccc(Br)cc2)c(O)c1	none
O=S(=O)(N[C@H]1C[C@@H](NS(=O)(=O)OCC(Cl)(Cl)Cl)C2CCCCC21)OCC(Cl)(Cl)Cl (some centres not stated)	NR3A LBD binder 18.4 (no result: UBC13 polyUb)
CNC(=O)C[C@H]1CC[C@H]2[C@@H](COc3ccc(NC(=O)Nc4ccccc4)cc3C(=O)N2C)O1	none (no result: UBC13 polyUb, UBC9 SUMO inh, NR3A LBD binder)
O=C(NCCc1ccncc1)Nc1cccc(Cl)c1	none
O=C(/C=C1\SC(=O)N(CC(=O)Nc2ccc(F)cc2)C1=O)Nc1ccc(Cl)cc1	NR3A LBD binder 27.2
CC[C@@]1(c2ccc(C)cc2)C(=O)N(C(=O)OC)N1C(=O)OC	none (no result: UBC13 polyUb, UBC9 SUMO inh, NR3A LBD binder)
C/C(=N/Nc1ccc([N+](=O)[O-])cc1)c1ccc(C)cc1C	NR3A LBD binder 24
CCOc1ccc(S(=O)(=O)Nc2cccc(OC)c2)cc1	NR3A LBD binder 11
CCN(Cc1ccccc1)c1ccc(/C=N/NS(=O)(=O)c2cccc([N+](=O)[O-])c2)cc1	NR3A LBD binder 10.4
CCc1ccc(NC(=O)c2ccc(F)c(S(=O)(=O)NCC3COc4ccccc4O3)c2)cc1 (configuration not stated)	NR3A LBD binder 15.8
COc1ccc(NC(=O)c2ccc3[nH]c(C)c(C)c3c2)cc1	NR3A LBD binder 29
CCCCn1c(/N=C/c2c[nH]c3ccccc23)nc2ccccc21	NR3A LBD binder 23.2
CC(C)(C)OC(=O)N/N=C/c1c[nH]c2ccccc12	none
COc1cccc(Nc2ncnc3c2cnn3-c2cccc(C)c2)c1	NR3A LBD binder 13
C=C(C)COc1ccc(-c2[nH]ncc2-c2ccc(Br)cc2)c(O)c1	NR3A LBD binder 30
COc1cccc(NC(=O)C(Sc2nnc(Nc3ccccc3C)s2)c2ccccc2)c1 (configuration not stated)	NR3A LBD binder 11.2
N#Cc1ccc(NC(=O)OC2CC3CC2[C@H]2CCCCN2[C@H]3Cc2ccccc2)cc1 (some centres not stated)	none (no result: UBC13 polyUb, UBC9 SUMO inh, NR3A LBD binder)
CCCCNC(=O)CC1N=C2c3ccccc3N=C(SCC(=O)Nc3ccccc3C)N2C1=O (configuration not stated)	NR3A LBD binder 18
NS(=O)(=O)c1ccc(NC(=O)Nc2ccc(S(N)(=O)=O)cc2)cc1	none
CCN(CC)c1ccc(/C=N/NS(=O)(=O)c2ccc(C)c([N+](=O)[O-])c2)cc1	none

Source: PubChem BioAssay (several laboratories)
